According to PubChem BioAssay (NCI):
The panel holds about 83,000 compounds, 20% with a hit somewhere; the sample as a whole holds those more often.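 Single-concentration screen, 48 h exposure, 96-well plates. Endpoint: percent growth. Below 10 = active.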 Calls of active or inactive are those of the source.

Legend:
Experiment in all cases: NCI-60 one-dose screen, 48 h (100 = growth as untreated, 0 = no growth, -100 = all killed)
Conditions in all cases: 10 µM unless noted
[1] = tested on: DU-145 prostate
[2] = tested on: K-562 leukemia
[3] = tested on: MALME-3M melanoma
[4] = tested on: MDA-MB-231 breast
[5] = tested on: RXF 393 renal
[6] = tested on: SF-268 CNS
[7] = tested on: SF-295 CNS
[8] = tested on: SF-539 CNS
[9] = tested on: UACC-257 melanoma
[10] = tested on: M14 melanoma
[11] = tested on: HCT-15 colon
[12] = tested on: HT29 colon
[13] = tested on: SNB-75 CNS
[14] = tested on: SNB-19 CNS
[15] = tested on: U251 CNS
[16] = tested on: PC-3 prostate
[17] = tested on: SK-MEL-5 melanoma
[18] = tested on: UACC-62 melanoma
[19] = tested on: LOX IMVI melanoma
[20] = tested on: SK-MEL-28 melanoma

Measured: growth

CNC(=O)c1cc(Oc2ccc3c(c2)sc2nc(-c4ccc(OC)cc4)cn23)ccn1
active: [1] 8.28%
inactive: [2] 33.8% | [3] 68.3% | [4] 62.2% | [5] 45.7% | [6] 80.1% | [7] 14.1% | [8] 83.6% | [9] 46.5% | [10] 57.9% | [11] 52.7% | [12] 65.6% | [13] 76.8% | [14] 79.8% | [15] 81.8% | [16] 58.3% | [17] 20.3% | [18] 40.2% | [19] 82.1% | [20] 67.9%

Nc1nc(N)c(N=Nc2ccccc2)c(-c2ccccc2)n1
active: [13] -0.588%
inactive: [1] 76.8% | [2] 77.1% | [3] 77.4% | [4] 49.9% | [5] 24.9% | [6] 58% | [7] 54.2% | [8] 47.4% | [9] 90.8% | [10] 84.5% | [11] 58.6% | [12] 51.1% | [14] 69.5% | [15] 72.4% | [16] 35.8% | [17] 46.9% | [18] 41.4% | [19] 42.6% | [20] 76.2%

CSc1nc(C)c([N+](=O)[O-])c(N)n1
inactive: [1] 109% | [2] 91% | [3] 104% | [4] 96.5% | [5] 114% | [6] 105% | [7] 109% | [8] 104% | [9] 84.7% | [10] 91.8% | [11] 107% | [12] 85.4% | [13] 98.7% | [14] 96.9% | [15] 87.9% | [16] 85.3% | [17] 102% | [18] 98% | [19] 96.7% | [20] 120%

CC1CCN(C(=S)SCC(=O)NC(=O)c2ccccc2)CC1
inactive: [1] 107% | [2] 97.1% | [3] 95.5% | [4] 117% | [5] 136% | [6] 100% | [7] 105% | [8] 99.2% | [9] 102% | [10] 109% | [11] 109% | [12] 101% | [13] 96.5% | [14] 111% | [15] 106% | [16] 102% | [17] 113% | [18] 106% | [19] 96.9% | [20] 111%

S=C(c1ccc2c(c1)OCO2)N1CCN(c2cccc(Cl)c2)CC1
inactive: [2] 29% | [3] 40.7% | [4] 36.2% | [5] 42.1% | [6] 41% | [9] 54% | [10] 13.5% | [11] 24.1% | [13] 12.5% | [14] 40.4% | [15] 28.5% | [16] 15.9% | [18] 25.4% | [19] 45.4% | [20] 53.5%
active: [1] -0.195% | [7] 9.3% | [8] -4.83% | [12] 4.72% | [17] -10.8%

O=C(Nc1ccc(Br)cc1)C1=NCCCCN1
inactive: [1] 85.1% | [2] 50.8% | [3] 104% | [4] 92.1% | [5] 110% | [6] 79.6% | [7] 98.2% | [8] 90.9% | [9] 100% | [10] 81.6% | [11] 62.2% | [12] 86% | [13] 88.6% | [14] 97.3% | [15] 91.6% | [16] 74.4% | [17] 93.3% | [18] 58.8% | [19] 35.5% | [20] 114%

Nc1[nH]n2cc(-c3ccc(F)cc3)nc2c1N=Nc1ccc(S(N)(=O)=O)cc1
inactive: [1] 70.2% | [2] 90.1% | [3] 58.4% | [4] 74.8% | [5] 60.4% | [6] 76.7% | [7] 98.2% | [8] 72.5% | [9] 99.6% | [10] 64.6% | [11] 60.4% | [12] 83.6% | [13] 56.4% | [14] 86.4% | [15] 76.4% | [16] 80.6% | [17] 76.9% | [18] 71.4% | [19] 64.5% | [20] 84.8%

Cc1nc2sc(C(=O)Nc3cccc(Br)c3C)c(N)c2cc1C(O)c1ccccc1 (stereo not given)
inactive: [3] 56.9% | [5] 37.9% | [6] 16.3% | [7] 20.5% | [9] 52% | [11] 10.8% | [13] 52.6% | [14] 25.4% | [16] 18.3% | [18] 18.5% | [19] 16.3% | [20] 55.9%
active: [1] 6.13% | [2] 6.3% | [4] 3.16% | [8] 1.41% | [10] 9.77% | [12] 9.11% | [15] 2.74% | [17] -50.9%
